Source: PubChem BioAssay (Tox21)
Records with an inconclusive call do not appear. Calls of active or inactive are those of the source. Unless noted, calls follow the shape of the dose curve; as a rule, active = well fitted curve in the direction sought with a large enough effect in the repeat runs; inconclusive = weak or mixed curves; inactive = no such curve, though single readings can be large; an effect the other way counts as inactive or inconclusive.

Tests used:
[1] = biological target: Thyrotropin-releasing hormone receptor (Homo sapiens) (UniProt P34981); assay: qHTS assay to identify small molecule agonists of the thyrotropin-releasing hormone receptor (TRHR) signaling pathway (AID 1346891; calls by dose curve; also: potency is read from the fitted curve at half-maximal effect; as to activation: series mostly up to about 58 µM)
Outline: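 Intracellular calcium rise, read as fluorescence every second for 3 min, served as the agonist signal in dye-loaded HEK293 cells expressing TRHR; each compound ran at 15 concentrations in triplicate.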

[2] = Human pregnane X receptor (PXR) small molecule agonists, qHTS cell viability counter screen (AID 1346977); also: nearly all actives have a fitted effect of over 50% in size
Outline: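 PXR-Luc HepG2, 2,000 cells/well, 5% charcoal-stripped FBS; 5hr settle; cpd 24hr, 37C/5% CO2; CellTiter-Fluor at 23hr, read 1hr later (fluorescence).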

[3] = Caspase-3/7 induction in HepG2 cells by small molecules, qHTS assay (AID 1346978); also: nearly all actives have a fitted effect of over 15% in size
Outline: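 Caspase-3/7 induction was measured by Caspase-Glo 3/7 luminescence (30 min, room temperature) after a 17 hr compound exposure of wild-type HepG2 cells seeded at 2,000 per well and pre-incubated 5 hr.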

[4] = Caspase-3/7 induction in CHO-K1 cells by small molecules, qHTS cell viability counter screen (AID 1346979); also: nearly all actives have a fitted effect of over 35% in size
Outline: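 Cells (CHO-K1, wild type) are plated at 1,500 per well and incubated 5hr. Test compounds in DMSO are then pinned in, followed by 16hr at 37C and 5% CO2. Viability is read by CellTiter-Fluor fluorescence after 1hr.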

[5] = Caspase-3/7 induction in CHO-K1 cells by small molecules, qHTS assay (AID 1346980); also: nearly all actives have a fitted effect of over 15% in size
Outline: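 Luminescent Caspase-Glo 3/7 read (30min, room temperature) quantified apoptosis induction. Cells were wild-type CHO-K1, treated with compound for 17hr at 37 C and 5% CO2.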

[6] = Caspase-3/7 induction in HepG2 cells by small molecules, qHTS cell viability counter screen (AID 1346981); also: series mostly up to about 92 µM; nearly all actives have a fitted effect of over 30% in size
Outline: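 Steps: seed 2,000 HepG2 cells per well; incubate 5 hr at 37 C; pin-add compounds in DMSO; incubate 16 hr; add CellTiter-Fluor; after 1 hr at 37 C and 5% CO2, read fluorescence.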

[7] = biological target: Nuclear receptor subfamily 1 group I member 2 (Homo sapiens) (UniProt O75469); assay: Human pregnane X receptor (PXR) small molecule agonists, qHTS assay (AID 1346982); also: nearly all actives have a fitted effect of over 35% in size; also: potency is read from the fitted curve at half-maximal effect
Outline: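 Agonist mode qHTS: PXR-Luc HepG2 cells plated 5 hr before DMSO-dissolved compounds were pinned in, cultured 24 hr at 37 C, 5% CO2; ONE-Glo luminescence readout.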

[8] = biological target: Cytochrome P450 2D6 (Homo sapiens) (UniProt P10635); assay: Cytochrome P450 Family 2 Subfamily D Member 6 (CYP2D6) small molecule antagonists: luciferase reporter qHTS assay (AID 1671196); also: nearly all actives have a fitted effect of over 50% in size; also: potency is read from the fitted curve at half-maximal effect; as to activity change, negative = inhibition: series mostly up to about 120 µM
Outline: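 P450-Glo format: CYP2D6 converts a proluciferin substrate to luciferin in an NADPH-driven reaction lasting 1 h at room temperature. Light output, proportional to CYP2D6 activity, reflects interference by test chemicals.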

[9] = biological target: Cytochrome P450 2C9 (Homo sapiens) (UniProt P11712); assay: Cytochrome P450 Family 2 Subfamily C Member 9 (CYP2C9) small molecule antagonists: luciferase reporter qHTS assay (AID 1671198); also: nearly all actives have a fitted effect of over 50% in size; also: potency is read from the fitted curve at half-maximal effect; as to activity change, negative = inhibition: series mostly up to about 120 µM
Outline: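 Enzyme-substrate mix preincubated with compound 10 min at room temperature; reaction started with NADPH regeneration solution, 1 h 37C. Luminescent luciferin product read after 20 min detection reagent.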

[10] = biological target: Voltage-gated inwardly rectifying potassium channel KCNH2 (Homo sapiens) (UniProt Q12809); assay: Human Ether-a-go-go-Related Gene (hERG) channel small molecule antagonists: fluorescence cell-based qHTS assay (AID 1671200);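 also: hERG-expressing U2OS cells given a thallium stimulus after FluxOR II dye loading; series mostly up to about 77 µM; nearly all actives have a fitted effect of over 50% in size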
Outline: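 Channel function was assessed by thallium flux. Cells seeded the previous day and kept at 37 C took up FluxOR II dye over 1 h in the dark at room temperature, then sat another 10 min before stimulation.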

[11] = biological target: Cytochrome P450 3A4 (Homo sapiens) (UniProt P08684); assay: Cytochrome P450 Family 3 Subfamily A Member 4 (CYP3A4) small molecule antagonists: luciferase reporter qHTS assay (AID 1671201); also: nearly all actives have a fitted effect of over 50% in size; also: potency is read from the fitted curve at half-maximal effect; as to activity change, negative = inhibition: series mostly up to about 120 µM
Outline: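 Compounds in DMSO were pin-transferred onto CYP3A4 enzyme-substrate mix and held 10 min at room temperature. NADPH regenerating solution started the reaction for 1 h; luciferin detection reagent stopped it, and luminescence was read after 20 min.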

[12] = biological target: Cytochrome P450 2C19 (Homo sapiens) (UniProt P33261); assay: Cytochrome P450 Family 2 Subfamily C Member 19 (CYP2C19) small molecule antagonists: luciferase reporter qHTS assay (AID 1671197); also: nearly all actives have a fitted effect of over 65% in size; also: potency is read from the fitted curve at half-maximal effect; as to activity change, negative = inhibition: series mostly up to about 120 µM
Outline: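 P450-Glo CYP2C19 system: enzyme-substrate mix with compound 10 min at room temperature, then NADPH regeneration solution, 1 h at 37C. Proluciferin-to-luciferin conversion detected by luminescence after 20 min with detection reagent; ketoconazole as positive control.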

[13] = biological target: Cytochrome P450 1A2 (Homo sapiens) (UniProt P05177); assay: Cytochrome P450 Family 1 Subfamily A Member 2 (CYP1A2) small molecule antagonists: luciferase reporter qHTS assay (AID 1671199); also: nearly all actives have a fitted effect of over 50% in size; also: potency is read from the fitted curve at half-maximal effect; as to activity change, negative = inhibition: series mostly up to about 120 µM
Outline: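 Inhibition of CYP1A2 conversion of proluciferin to luciferin, detected by luminescence. Reaction run 1 h at room temperature with NADPH regeneration after brief compound preincubation.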

[14] = biological target: Nuclear receptor subfamily 1 group I member 2 (Rattus norvegicus) (UniProt Q9R1A7); assay: Rat pregnane X receptor (rPXR) activation by small molecules, qHTS assay (AID 1346983); conditions: rPXR luciferase reporter cells, One-Glo luminescence, 24 h; max activation: stronger effect = higher value; also: nearly all actives have a fitted effect of over 20% in size
Outline: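 Luminescent readout (One-Glo luciferase, 30 min room temperature) followed 24 hr compound treatment at 37 C of rPXR cells plated 2,000 per well and preincubated 5hr; qHTS format with compounds delivered in DMSO.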

[15] = biological target: Nuclear receptor subfamily 1 group I member 2 (Homo sapiens) (UniProt O75469); assay: CYP3A4 induction through human pregnane X receptor (PXR) by small molecules, qHTS assay (AID 1346984); also: nearly all actives have a fitted effect of over 40% in size
Outline: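 Steps: seed DPX-2 cells, 5 hr at 37C; pin-transfer compounds; 24 hr at 37C; add Luciferin-IPA (3uM final), 3 hr at 37C; add One-Glo, 30 min RT; read luminescence.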

[16] = biological target: Nuclear receptor subfamily 1 group I member 2 (Homo sapiens) (UniProt O75469); assay: Human pregnane X receptor (PXR) activation by small molecules, qHTS assay (AID 1346985); also: nearly all actives have a fitted effect of over 40% in size
Outline: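 DPX-2 cells (HepG2 co-transfected with a PXR response element and a CYP3A4-promoter luciferase construct) were seeded at 2,000 per well, rested 5 hr at 37C, then exposed to DMSO-dissolved compounds for 24 hr. Activation was read as luciferase luminescence.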
% is scaled to controls: 0 for no effect and ±100 for the full control effect.

Sequence of Voltage-gated inwardly rectifying potassium channel KCNH2 (Homo sapiens) (Q12809 whole entry, looked up): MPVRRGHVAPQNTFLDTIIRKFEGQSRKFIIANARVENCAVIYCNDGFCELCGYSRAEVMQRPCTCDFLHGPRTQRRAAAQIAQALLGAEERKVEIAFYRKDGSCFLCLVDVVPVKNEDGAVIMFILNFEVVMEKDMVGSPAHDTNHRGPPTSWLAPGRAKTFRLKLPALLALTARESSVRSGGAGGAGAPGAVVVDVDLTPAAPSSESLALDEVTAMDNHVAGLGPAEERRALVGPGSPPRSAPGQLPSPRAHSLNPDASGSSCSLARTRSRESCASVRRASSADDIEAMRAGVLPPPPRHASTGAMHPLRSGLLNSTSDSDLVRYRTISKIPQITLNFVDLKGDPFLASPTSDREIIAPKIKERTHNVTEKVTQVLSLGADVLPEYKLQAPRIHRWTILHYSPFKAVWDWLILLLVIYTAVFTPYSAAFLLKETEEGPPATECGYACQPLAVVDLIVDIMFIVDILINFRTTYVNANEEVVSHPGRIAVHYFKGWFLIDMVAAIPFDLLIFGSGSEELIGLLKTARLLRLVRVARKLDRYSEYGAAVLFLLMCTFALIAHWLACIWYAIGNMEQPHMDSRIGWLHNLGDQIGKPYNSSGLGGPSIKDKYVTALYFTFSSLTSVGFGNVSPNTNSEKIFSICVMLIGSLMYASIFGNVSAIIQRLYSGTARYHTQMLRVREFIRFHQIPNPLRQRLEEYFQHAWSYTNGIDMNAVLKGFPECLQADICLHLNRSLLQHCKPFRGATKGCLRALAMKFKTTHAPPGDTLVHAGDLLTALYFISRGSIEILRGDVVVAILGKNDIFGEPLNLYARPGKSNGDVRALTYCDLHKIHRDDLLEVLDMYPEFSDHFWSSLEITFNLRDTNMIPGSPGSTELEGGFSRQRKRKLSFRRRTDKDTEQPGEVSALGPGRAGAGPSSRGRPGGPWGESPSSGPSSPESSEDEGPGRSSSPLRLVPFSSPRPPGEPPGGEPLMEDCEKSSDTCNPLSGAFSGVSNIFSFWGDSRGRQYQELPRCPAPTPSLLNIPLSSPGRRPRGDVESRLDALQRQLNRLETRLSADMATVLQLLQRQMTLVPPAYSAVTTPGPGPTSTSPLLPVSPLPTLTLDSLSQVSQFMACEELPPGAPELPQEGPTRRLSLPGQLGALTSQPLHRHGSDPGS
Sequence of Cytochrome P450 3A4 (Homo sapiens) (P08684 whole entry, looked up): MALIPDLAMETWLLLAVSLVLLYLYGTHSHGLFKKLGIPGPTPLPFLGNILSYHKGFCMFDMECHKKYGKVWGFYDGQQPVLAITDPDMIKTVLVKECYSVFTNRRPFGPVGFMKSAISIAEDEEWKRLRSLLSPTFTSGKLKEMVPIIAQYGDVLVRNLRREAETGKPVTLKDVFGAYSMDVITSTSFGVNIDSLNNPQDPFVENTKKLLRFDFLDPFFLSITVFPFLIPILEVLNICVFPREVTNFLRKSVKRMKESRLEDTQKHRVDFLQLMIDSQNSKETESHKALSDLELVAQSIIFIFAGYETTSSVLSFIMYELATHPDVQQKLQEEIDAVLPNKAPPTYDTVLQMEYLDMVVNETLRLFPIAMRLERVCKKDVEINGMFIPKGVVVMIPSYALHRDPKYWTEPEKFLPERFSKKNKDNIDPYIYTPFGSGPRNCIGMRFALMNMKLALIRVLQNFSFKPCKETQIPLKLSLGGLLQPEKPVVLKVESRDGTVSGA
Sequence of Cytochrome P450 1A2 (Homo sapiens) (P05177 whole entry, looked up): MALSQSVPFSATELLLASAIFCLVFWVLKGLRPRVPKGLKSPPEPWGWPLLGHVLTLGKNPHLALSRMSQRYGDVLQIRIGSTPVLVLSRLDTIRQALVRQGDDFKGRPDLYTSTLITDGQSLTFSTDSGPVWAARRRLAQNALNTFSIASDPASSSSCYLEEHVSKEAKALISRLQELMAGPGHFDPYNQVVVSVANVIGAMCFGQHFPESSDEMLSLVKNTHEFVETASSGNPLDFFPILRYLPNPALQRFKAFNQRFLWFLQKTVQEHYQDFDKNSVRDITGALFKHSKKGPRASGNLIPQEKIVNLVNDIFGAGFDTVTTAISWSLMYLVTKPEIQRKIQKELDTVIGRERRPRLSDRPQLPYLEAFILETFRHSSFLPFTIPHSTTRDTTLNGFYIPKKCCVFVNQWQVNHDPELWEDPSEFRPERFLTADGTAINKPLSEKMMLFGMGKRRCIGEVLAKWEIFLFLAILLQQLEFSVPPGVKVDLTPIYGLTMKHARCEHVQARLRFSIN
Sequence of Cytochrome P450 2D6 (Homo sapiens) (P10635 whole entry, looked up): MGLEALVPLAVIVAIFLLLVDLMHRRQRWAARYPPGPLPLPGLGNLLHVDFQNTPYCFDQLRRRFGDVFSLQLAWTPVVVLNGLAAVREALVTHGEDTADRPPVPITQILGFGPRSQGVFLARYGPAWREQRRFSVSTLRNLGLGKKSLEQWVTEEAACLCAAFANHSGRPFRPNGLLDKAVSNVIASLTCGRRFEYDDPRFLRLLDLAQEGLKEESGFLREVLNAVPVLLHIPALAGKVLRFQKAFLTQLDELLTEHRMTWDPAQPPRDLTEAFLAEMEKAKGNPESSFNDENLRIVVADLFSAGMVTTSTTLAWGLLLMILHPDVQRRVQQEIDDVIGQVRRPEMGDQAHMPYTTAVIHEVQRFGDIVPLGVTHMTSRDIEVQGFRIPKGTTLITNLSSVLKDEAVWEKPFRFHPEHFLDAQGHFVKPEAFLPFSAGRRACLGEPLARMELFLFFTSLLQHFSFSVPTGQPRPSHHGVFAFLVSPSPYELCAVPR
Sequence of Nuclear receptor subfamily 1 group I member 2 (Homo sapiens) (O75469 whole entry, looked up): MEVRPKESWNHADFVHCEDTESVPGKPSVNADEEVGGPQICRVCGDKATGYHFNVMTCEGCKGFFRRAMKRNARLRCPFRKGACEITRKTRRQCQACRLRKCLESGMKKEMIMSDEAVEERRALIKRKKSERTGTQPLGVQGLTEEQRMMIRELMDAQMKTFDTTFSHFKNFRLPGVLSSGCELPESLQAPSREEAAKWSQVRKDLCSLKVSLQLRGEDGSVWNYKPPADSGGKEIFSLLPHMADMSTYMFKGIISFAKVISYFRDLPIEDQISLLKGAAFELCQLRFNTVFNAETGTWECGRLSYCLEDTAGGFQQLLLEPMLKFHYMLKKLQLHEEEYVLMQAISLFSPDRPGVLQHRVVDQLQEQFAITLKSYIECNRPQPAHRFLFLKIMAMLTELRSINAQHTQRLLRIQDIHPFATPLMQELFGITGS
Sequence of Cytochrome P450 2C9 (Homo sapiens) (P11712 whole entry, looked up): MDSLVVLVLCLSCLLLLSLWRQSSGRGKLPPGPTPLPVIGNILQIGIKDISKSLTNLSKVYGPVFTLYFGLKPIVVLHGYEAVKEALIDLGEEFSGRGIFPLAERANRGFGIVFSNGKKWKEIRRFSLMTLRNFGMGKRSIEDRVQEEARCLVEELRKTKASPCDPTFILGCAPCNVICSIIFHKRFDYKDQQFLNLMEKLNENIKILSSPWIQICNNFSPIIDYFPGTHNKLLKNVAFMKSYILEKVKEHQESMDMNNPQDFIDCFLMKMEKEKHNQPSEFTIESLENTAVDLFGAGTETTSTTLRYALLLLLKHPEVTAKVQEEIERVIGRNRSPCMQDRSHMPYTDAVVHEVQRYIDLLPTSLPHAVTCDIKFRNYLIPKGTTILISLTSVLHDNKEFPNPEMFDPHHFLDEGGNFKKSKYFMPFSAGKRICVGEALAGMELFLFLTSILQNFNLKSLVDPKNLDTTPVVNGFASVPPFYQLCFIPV
Sequence of Cytochrome P450 2C19 (Homo sapiens) (P33261 whole entry, looked up): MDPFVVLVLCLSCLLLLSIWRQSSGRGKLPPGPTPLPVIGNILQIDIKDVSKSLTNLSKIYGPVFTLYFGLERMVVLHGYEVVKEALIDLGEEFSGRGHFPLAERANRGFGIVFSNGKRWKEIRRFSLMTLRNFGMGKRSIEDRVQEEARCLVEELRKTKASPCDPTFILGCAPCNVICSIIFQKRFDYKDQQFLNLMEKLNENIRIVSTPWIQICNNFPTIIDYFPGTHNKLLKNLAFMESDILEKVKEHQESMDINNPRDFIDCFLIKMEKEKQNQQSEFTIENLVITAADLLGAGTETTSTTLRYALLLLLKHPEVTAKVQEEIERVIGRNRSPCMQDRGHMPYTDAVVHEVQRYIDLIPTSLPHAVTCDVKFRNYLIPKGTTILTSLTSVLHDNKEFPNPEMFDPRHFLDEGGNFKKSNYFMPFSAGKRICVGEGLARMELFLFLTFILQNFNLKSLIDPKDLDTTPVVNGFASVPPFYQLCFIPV
Sequence of Thyrotropin-releasing hormone receptor (Homo sapiens) (P34981 whole entry, looked up): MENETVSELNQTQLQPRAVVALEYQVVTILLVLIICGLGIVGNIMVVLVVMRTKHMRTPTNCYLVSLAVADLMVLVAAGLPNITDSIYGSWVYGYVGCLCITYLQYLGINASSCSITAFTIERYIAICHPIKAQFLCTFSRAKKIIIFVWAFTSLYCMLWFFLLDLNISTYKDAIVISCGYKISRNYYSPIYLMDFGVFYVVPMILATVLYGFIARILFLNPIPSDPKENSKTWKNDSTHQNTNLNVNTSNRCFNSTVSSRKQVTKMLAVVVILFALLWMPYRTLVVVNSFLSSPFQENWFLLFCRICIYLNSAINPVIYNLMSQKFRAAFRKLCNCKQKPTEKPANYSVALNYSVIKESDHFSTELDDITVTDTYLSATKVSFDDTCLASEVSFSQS
Sequence of Nuclear receptor subfamily 1 group I member 2 (Rattus norvegicus) (Q9R1A7 whole entry, looked up): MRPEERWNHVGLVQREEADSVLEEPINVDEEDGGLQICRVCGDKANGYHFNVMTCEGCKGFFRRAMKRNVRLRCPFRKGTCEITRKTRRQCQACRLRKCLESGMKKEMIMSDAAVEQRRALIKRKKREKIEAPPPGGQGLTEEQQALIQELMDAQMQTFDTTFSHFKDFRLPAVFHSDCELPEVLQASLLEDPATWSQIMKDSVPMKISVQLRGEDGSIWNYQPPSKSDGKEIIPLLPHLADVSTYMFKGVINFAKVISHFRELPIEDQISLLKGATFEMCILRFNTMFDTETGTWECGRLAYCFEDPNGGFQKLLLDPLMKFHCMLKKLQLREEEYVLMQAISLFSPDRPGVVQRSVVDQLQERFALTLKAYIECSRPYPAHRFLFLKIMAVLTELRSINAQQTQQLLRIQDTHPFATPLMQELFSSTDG

CC/C=C\CCOC(=O)CCCCC
inactive: Potency [1] | Potency [2] | Potency [3] | Potency [4] | outcome [5] | Potency [6] | Potency [7] | Potency [8] | Potency [9] | Potency [10] | Potency [11]

CCCC1CCC(=O)O1 (configuration not stated)
inactive: Potency [1] | Potency [2] | Potency [3] | Potency [4] | outcome [5] | Potency [6] | Potency [7] | Potency [8] | Potency [12] | Potency [9] | Potency [11]

CC1(O)CSC(C)(O)CS1 (configuration not stated)
inactive: Potency [1] | Potency [2] | Potency [3] | Potency [4] | outcome [5] | Potency [6] | Potency [7] | Potency [8] | Potency [10]
active: Potency [13] 39.9 µM

COC(=O)/C=C(/C)N
inactive: Potency [1] | Potency [2] | Potency [3] | Potency [4] | outcome [5] | Potency [6] | Potency [7] | Potency [8] | Potency [12] | Potency [10] | Potency [11]

CC/C=C\CCOC(=O)C(C)C
inactive: Potency [1] | Potency [2] | Potency [3] | Potency [4] | outcome [5] | Potency [6] | Potency [7] | Potency [8] | Potency [12] | Potency [13] | Potency [10]

CCCOCCC
inactive: Potency [1] | Potency [2] | Potency [3] | Potency [4] | outcome [5] | Potency [6] | Potency [7] | Potency [8] | Potency [12] | Potency [13] | Potency [11]

CCCC(CCC)(C(=O)OCC)C(=O)OCC
inactive: Potency [1] | Potency [2] | Potency [3] | Potency [4] | outcome [5] | Potency [6] | Potency [7] | Potency [8] | Potency [12] | Potency [10] | Potency [11]

C=CCCCCCCCCO
inactive: Potency [1] | Potency [2] | Potency [3] | Potency [4] | outcome [5] | Potency [6] | Potency [7] | Potency [8] | Potency [12] | Potency [10] | Potency [11]
active: Potency [13] 39.9 µM

CC(C)(C)c1cccc(O)c1
inactive: Potency [1] | Potency [2] | Potency [3] | Potency [4] | outcome [5] | Potency [6] | Potency [7] | Potency [8] | Potency [12] | Potency [10] | Potency [11]

CC(C)(C)C1CCCCC1=O (configuration not stated)
inactive: Potency [1] | Potency [2] | Potency [3] | Potency [4] | outcome [5] | Potency [6] | Potency [7] | Potency [8] | Potency [12] | Potency [13] | Potency [10] | Potency [11]

O=S(=O)(O)C(F)(F)F
inactive: Potency [1] | Potency [2] | Potency [3] | Potency [4] | outcome [5] | Potency [6] | Potency [7] | Potency [12] | Potency [9] | Potency [13] | Potency [10]

CCC/C=C/CO
inactive: Potency [1] | Potency [2] | Potency [3] | Potency [4] | outcome [5] | Potency [6] | Potency [7] | Potency [8] | Potency [12] | Potency [13] | Potency [10] | Potency [11]

O=C(CCCl)NCc1ccccc1
inactive: Potency [1] | Potency [2] | Potency [3] | Potency [4] | outcome [5] | Potency [6] | Potency [7] | Potency [8] | Potency [12] | Potency [9] | Potency [11]

CCOC(=O)CS
inactive: Potency [1] | Potency [2] | Potency [3] | Potency [4] | outcome [5] | Potency [6] | Potency [7] | Potency [8] | Potency [10] | Potency [11]
active: Potency [12] 82 µM | Potency [13] 65.1 µM

COc1ccc(Nc2ccc(OC)cc2)cc1
inactive: Potency [1] | Potency [2] | Potency [3] | Potency [4] | outcome [5] | Potency [6]
active: Potency [7] 24.8 µM | Potency [8] 36.2 µM | Potency [12] 2.29 µM | Potency [13] 18.2 µM | Potency [11] 18.2 µM

C[C@]12C(=O)OC(=O)[C@H]1[C@H]1C=C[C@@H]2C1
inactive: Potency [1] | Potency [2] | Potency [3] | Potency [4] | outcome [5] | Potency [6] | Potency [7] | Potency [8] | Potency [12] | Potency [11]

CC(C)C1=CC2=CC[C@@H]3[C@](C)(CCC[C@@]3(C)C(=O)O)[C@H]2CC1
active: Potency [7] 27.3 µM | Potency [12] 35.6 µM | Potency [9] 28.3 µM | Potency [11] 35.6 µM
inactive: Potency [1] | Potency [2] | Potency [3] | outcome [5] | Potency [6] | max activation [14] -2.9% | Potency [15] | Potency [16] | Potency [8]

COC(=O)N[C@H](C(=O)N[C@@H](Cc1ccccc1)[C@@H](O)CN(Cc1ccc(-c2ccccn2)cc1)NC(=O)[C@@H](NC(=O)OC)C(C)(C)C)C(C)(C)C
inactive: Potency [1] | Potency [2] | Potency [3] | Potency [4] | outcome [5] | Potency [6] | Potency [8] | Potency [13]
active: Potency [12] 34.7 µM | Potency [9] 15.5 µM

O=C(CC(=O)C(F)(F)F)c1ccccc1
inactive: Potency [2] | Potency [3] | outcome [5] | Potency [6] | Potency [10] | Potency [11]
active: Potency [1] 39.5 µM | Potency [7] 55.3 µM | Potency [12] 36.1 µM | Potency [9] 32.2 µM

CN1CCC[C@@H]1Cc1c[nH]c2ccc(CCS(=O)(=O)c3ccccc3)cc12
inactive: Potency [1] | Potency [2] | Potency [3] | Potency [4] | outcome [5] | Potency [6] | max activation [14] 0.279% | Potency [12] | Potency [13]
active: Potency [8] 13.8 µM | Potency [9] 17.4 µM

CCCS(=O)c1ccc2nc(NC(=O)OC)[nH]c2c1 (configuration not stated)
inactive: Potency [1] | Potency [2] | Potency [3] | outcome [5] | Potency [6] | Potency [9] | Potency [10] | Potency [11]

O=c1oc2c(O)c(O)cc3c(=O)oc4c(O)c(O)cc1c4c23
inactive: activation [1] 0.184% [at 11.8 µM] | activity change, negative = cytotoxicity [2] 4.42% [at 19 µM] | caspase activation [3] 0.0819% [at 19 µM] | caspase-3/7 activation [5] 0.998% [at 19 µM] | activity change, negative = cytotoxicity [6] 1.61% [at 19 µM] | activation [7] -29.4% [at 19 µM] | activity change, negative = inhibition [8] -16.4% [at 23.6 µM] | activity change, negative = inhibition [12] 0.227% [at 23.6 µM] | Potency [9] | Potency [13] | activity change, negative = inhibition [10] 6.87% [at 15.8 µM] | activity change, negative = inhibition [11] 6.71% [at 23.6 µM]
